# Measured values: PubChem BioAssay (NCI)
# “And” between values parts separate entries of the source, which are not always exact repeats. Identical values can stand only once. Compounds without any hit were thinned out: in the full panel of roughly 83,000, 20% have a hit.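 Results are percent growth after 48 hours of single-concentration exposure. 100 means growth as in untreated cells, lower positive values show inhibition; negative values down to -100 show cell death.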 The source made the active and inactive calls. Rule for the calls: active = growth percent below 10; inactive = the rest.
# Experiments:
# Test in all cases: NCI-60 one-dose screen, 48 h (100 = growth as untreated, 0 = no growth, -100 = all killed)
# Details in all cases: 10 µM unless noted
# [1] = system: SK-MEL-2 melanoma
# [2] = system: EKVX NSCLC
# [3] = system: SN12C renal
# [4] = system: UO-31 renal
# [5] = system: TK-10 renal
# [6] = system: ACHN renal
# [7] = system: CAKI-1 renal
# [8] = system: A498 renal
# [9] = system: CCRF-CEM leukemia
# [10] = system: MOLT-4 leukemia
# [11] = system: SR leukemia
# [12] = system: RPMI-8226 leukemia
# [13] = system: OVCAR-8 ovarian
# [14] = system: OVCAR-5 ovarian
# [15] = system: OVCAR-4 ovarian
# [16] = system: SK-OV-3 ovarian
# [17] = system: OVCAR-3 ovarian
# [18] = system: HS 578T breast
# [19] = system: NCI/ADR-RES ovarian
# [20] = system: IGROV1 ovarian
SMILES,growth [1],growth [2],growth [3],growth [4],growth [5],growth [6],growth [7],growth [8],growth [9],growth [10],growth [11],growth [12],growth [13],growth [14],growth [15],growth [16],growth [17],growth [18],growth [19],growth [20]
Oc1ccccc1/C=N\NC(=S)N/N=C/c1ccccc1O,82.3% (inactive) and 24.6% (inactive),61% (inactive) and 71.2% (inactive),58.8% (inactive) and 51.3% (inactive),12.4% (inactive) and 15.5% (inactive),51.4% (inactive) and 24.3% (inactive),15% (inactive) and 10.8% (inactive),-15.7% (active) and 12.3% (inactive),58.5% (inactive),15.9% (inactive) and 15.1% (inactive),21.6% (inactive) and 16% (inactive),20% (inactive) and 21.9% (inactive),29.3% (inactive) and 40.7% (inactive),35.6% (inactive) and 23.4% (inactive),59.2% (inactive) and 59.6% (inactive),25.7% (inactive),46.5% (inactive) and 58.9% (inactive),14.1% (inactive) and 23% (inactive),98.4% (inactive) and 73.4% (inactive),13.5% (inactive) and 19.6% (inactive),
Nc1nc2ncc(CNc3ccc(C(=O)N[C@@H](CCc4nn[nH]n4)C(=O)O)cc3)nc2c(=O)[nH]1,105% (inactive) and 104% (inactive),96.1% (inactive) and 106% (inactive),109% (inactive) and 98.2% (inactive),89.7% (inactive) and 89.8% (inactive),111% (inactive) and 109% (inactive),92.2% (inactive) and 104% (inactive),93% (inactive) and 101% (inactive),105% (inactive) and 92.2% (inactive),108% (inactive) and 94.5% (inactive),95.6% (inactive),95.6% (inactive),106% (inactive) and 95.5% (inactive),106% (inactive) and 90.2% (inactive),88.3% (inactive) and 103% (inactive),100% (inactive) and 116% (inactive),103% (inactive) and 104% (inactive),98.6% (inactive) and 113% (inactive),110% (inactive) and 95.3% (inactive),103% (inactive) and 101% (inactive),99.6% (inactive) and 106% (inactive)
CCN(CC)CCOc1ccc(/C=N/Nc2nc3c([nH]2)c(=O)n(C)c(=O)n3C)cc1,102% (inactive) and 107% (inactive),99.1% (inactive) and 95.8% (inactive),98.9% (inactive) and 96.5% (inactive),80.8% (inactive) and 79.6% (inactive),94.2% (inactive) and 101% (inactive),102% (inactive) and 94.6% (inactive),118% (inactive) and 85.6% (inactive),88.5% (inactive) and 88.9% (inactive),83.5% (inactive) and 103% (inactive),88.4% (inactive) and 102% (inactive),102% (inactive) and 96.8% (inactive),90.7% (inactive) and 108% (inactive),107% (inactive) and 104% (inactive),117% (inactive) and 89.7% (inactive),107% (inactive) and 105% (inactive),106% (inactive) and 107% (inactive),114% (inactive) and 94.8% (inactive),106% (inactive) and 105% (inactive),118% (inactive) and 106% (inactive),
O=C1OC(Oc2ccc(Br)cc2)(c2ccccc2)c2ccccc21 (stereo unspecified),74.2% (inactive) and 73.2% (inactive),96.4% (inactive) and 82.2% (inactive),87.8% (inactive) and 98.2% (inactive),72.4% (inactive) and 89.3% (inactive),89.4% (inactive) and 86.2% (inactive),83.6% (inactive) and 80.3% (inactive),17.9% (inactive) and 0.588% (active),80.1% (inactive) and 93.7% (inactive),70.1% (inactive) and 46.1% (inactive),77.4% (inactive),75.4% (inactive),85.8% (inactive),93.9% (inactive) and 93% (inactive),97.3% (inactive) and 110% (inactive),92.1% (inactive),96.1% (inactive) and 110% (inactive),87.4% (inactive) and 68.8% (inactive),97.6% (inactive) and 84.7% (inactive),90.8% (inactive) and 76.8% (inactive),79.7% (inactive) and 81.3% (inactive)
O=[N+]([O-])c1ccc(Oc2ccccc2)cc1,112% (inactive) and 117% (inactive),100% (inactive) and 122% (inactive),120% (inactive) and 116% (inactive),80.1% (inactive) and 87.6% (inactive),97.9% (inactive) and 103% (inactive),106% (inactive) and 105% (inactive),93.4% (inactive) and 126% (inactive),106% (inactive) and 96.9% (inactive),-24% (active) and 92.5% (inactive),96.5% (inactive) and 92.6% (inactive),89.7% (inactive) and 102% (inactive),79% (inactive) and 93.9% (inactive),109% (inactive) and 103% (inactive),96.1% (inactive) and 97.3% (inactive),113% (inactive) and 121% (inactive),109% (inactive) and 103% (inactive),111% (inactive),100% (inactive),96.2% (inactive) and 107% (inactive),84.4% (inactive) and 104% (inactive)
O=C(CCl)c1ccc2c(c1)Nc1ccccc1S2,80.5% (inactive) and 72.5% (inactive),98.6% (inactive),104% (inactive) and 93.8% (inactive),97.7% (inactive) and 81% (inactive),95.5% (inactive),104% (inactive) and 92.4% (inactive),98.4% (inactive),84.1% (inactive) and 77.2% (inactive),53.7% (inactive) and 50.5% (inactive),46.3% (inactive) and 48.5% (inactive),13.6% (inactive) and 6.19% (active),63.4% (inactive) and 52.1% (inactive),95.1% (inactive) and 88.7% (inactive),105% (inactive) and 117% (inactive),90.1% (inactive) and 83.4% (inactive),100% (inactive) and 99.3% (inactive),96.8% (inactive) and 71.6% (inactive),93% (inactive) and 106% (inactive),94.7% (inactive) and 95.9% (inactive),104% (inactive) and 93.3% (inactive)
COc1ccc(S(=O)(=O)N2CCOCC2)cc1NC(=O)c1[nH]c(C)c2c1CCCCC2=O,105% (inactive) and 67.5% (inactive),103% (inactive) and 54% (inactive),98.3% (inactive) and 64.4% (inactive),90.5% (inactive) and 32% (inactive),103% (inactive) and 28.5% (inactive),107% (inactive) and 50.6% (inactive),96.6% (inactive) and 15.7% (inactive),93.5% (inactive) and -15.8% (active),111% (inactive) and 58.9% (inactive),104% (inactive) and 65.9% (inactive),113% (inactive) and 64.4% (inactive),104% (inactive) and 21.5% (inactive),99.6% (inactive) and 61.7% (inactive),102% (inactive) and 66.8% (inactive),114% (inactive) and 59.2% (inactive),103% (inactive),111% (inactive) and 68% (inactive),,107% (inactive) and 79.1% (inactive),
Cc1ccc(-c2noc(CC(=O)c3ccc([N+](=O)[O-])cc3)n2)cc1,110% (inactive),95.9% (inactive),94.1% (inactive),89.6% (inactive),115% (inactive),103% (inactive),97.1% (inactive),86.7% (inactive),96.7% (inactive),90.5% (inactive),98.1% (inactive),116% (inactive),100% (inactive),97.5% (inactive),102% (inactive),97.6% (inactive),102% (inactive),99.8% (inactive),104% (inactive),104% (inactive)
